Tg IFNy HTS: inhibitors of Toxoplasma gondii growth with IFN-gamma; AID 1259416; activity change, negative = inhibition, % (test concentration not listed); Toxoplasma gondii growth in IFN-gamma-treated host cells; stronger effect = lower value; actives 3.8% (n = 69,000); in the data active means activity change below about -70%, passing the limit was not always enough;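 further: host cells are HeLa cells infected with Toxoplasma gondii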
* hit, by the source's call; i = inactive; ! = not confirmed by another sample. Only a selection was taken, and hits are over-represented in it overall.

SMILES	Tg IFNy HTS
FC(F)(F)CCCN1CCOC(CCCc2ccccc2)C1 (centres undefined)	-2.9
O=C(O/N=C1/C(=O)c2ccccc2-c2ccccc21)c1ccccc1	-103.1*
COC(=O)c1ccccc1-c1ccccc1C(=O)OC	-59.2
Clc1ncnc2sc(-c3ccccc3)cc12	61.7
Cc1cc(C(=O)N(C)CCCc2cnn(C)c2)n[nH]1	-6.9
CCN1c2cc(C)ccc2-n2cccc2C12CCN(C(=O)Nc1ccc(C)cc1Cl)CC2	106.7
CCN1c2cc(C)ccc2-n2cccc2C12CCN(C(=O)Nc1cccc(OC)c1)CC2	-59.3
O=C(c1cc(-c2csc(-c3ccccc3)n2)n2ccccc12)N1CCCC1	-49.6
Cc1ccc2c(C)c(C(=O)N3CCC4(CN(C)C(=O)O4)C3)oc2c1 (centres undefined)	3.7
CCC(CC)NC(=O)c1ncn2c(C3CCN(Cc4cccnc4)CC3)ccnc12	-3.3
COc1nc2ccccc2cc1-c1cnccc1C	-6.8
COc1ccc(S(=O)(=O)Nc2ccc3c(c2)C(=O)N([C@@H](C)CO)C[C@H](C)[C@H](CN(C)Cc2ccc(C(F)(F)F)cc2)OCCCC[C@H](C)O3)cc1	-107.3*
COC(=O)Nc1nc2ccc(C(=O)c3ccc(F)cc3)cc2[nH]1	-68.1
COc1ccc(-c2nc(C)c(C(C)=O)n2O)cc1OC	10.5
Cc1cc(C)c2cc(C#N)c(NCCCn3ccnc3)nc2c1	-100.7*
c1cc2c(cc1OCC1CCN(Cc3cc4n(n3)CCNC4)CC1)CCC2	-87.4*
Cc1nn(-c2ccccc2)nc1C(=O)Nc1nc(-c2ccc(F)c(F)c2)cs1	16.4
Cc1ccc(Sc2c(Sc3ccc(C)cc3)c(=O)c2=O)cc1	-88.0*
CNC(=O)c1cnn(-c2nc(N)c3ncn([C@@H]4O[C@H](CO)C(O)C4O)c3n2)c1 (some centres undefined)	17.4
Cn1cncc1-c1cc(NCCO)nc2[nH]ccc12	10.9
Cc1ccc(C2c3[nH]c4ccccc4c3CCN2C(=O)c2ccc(Br)cc2)cc1 (centres undefined)	246.4
COc1cc(N2CCC(N3CCN(C)CC3)CC2)ccc1Nc1ncc(Cl)c(Nc2ccccc2S(=O)(=O)C(C)C)n1	-83.1*
COC(=O)[C@H]1CN(C(=O)c2cccnc2)C[C@@H]1c1ccc(F)cc1	-10.5
Cc1ncc(C(=O)N2CCCC(CCc3ccc(F)cc3)C2)s1 (centres undefined)	-14.3
O=C(CCCC(=O)NCc1cccs1)NCc1cccs1	-39.5
SMILES	Tg IFNy HTS
CCN1c2cc(C)ccc2-n2cccc2C12CCN(C(=O)Nc1ccccc1)CC2	-12.9
Cc1oncc1C(=O)N1Cc2nccn2CC(CN2CCCC2)C1 (centres undefined)	-0.6
Cc1ccc(C(=O)Nc2cnc(N3CCC(C(N)=O)(N4CCCCC4)CC3)c(C(=O)O)c2)cc1	-2.9
Cc1ccc(CNc2cccc(C(=O)NCCN(C)C)c2)cc1	7.9
O=C1C(=O)N(Cc2ccc(Cl)c(Cl)c2)c2ccccc21	20.2
COc1ccccc1-n1cc(-c2ccnc(NCCc3cnccn3)n2)cn1	-27.6
COCCN1CCC(Cn2cnc(-c3ccccc3)c2-c2cc(C)[nH]n2)C1 (centres undefined)	-11.7
Cc1ccsc1[C@@H]1CCN(C(=O)CCC(=O)c2ccccc2)C[C@H]1O	62.3
Cc1occc1C(=O)N1C[C@@H]2OCCN(CCN3CCCC3)[C@H]2C1	193.9
O=C(NC(=O)c1ccc(C(F)(F)F)cc1)NN1CCCCCC1	-77.0*
O=S(=O)(c1ccc(Cl)cc1)N1CCc2nc(-c3ccccc3)sc2C1	19.0
O=C(Nc1cnn(-c2ncncc2N2CCCCC2)c1)C1CCCC1	-33.3
CC(=O)Nc1ccc(CN2CCC3(CC2)C(=O)N(C)C(=O)N3CC(C)C)cc1	24.9
Cc1ccccc1C(=O)N1CCC2(CC1)Nc1ccc(Cl)cc1-n1cccc12	-63.0
Cc1ccc(S(=O)(=O)NCCc2csc(-c3ccc(Cl)cc3)n2)s1	-18.2
COc1ccccc1N1CCN(C(=O)c2cccs2)CC1	6.7
CN(CCN1CCCCC1=O)C(=O)c1ccccc1C1CCNC1 (centres undefined)	12.5
Cc1nc2ncnn2c(NCc2ccc3c(c2)OCO3)c1Cc1ccccc1	-95.5*
CCN1c2cc(C)ccc2-n2cccc2C12CCN(C(=O)Nc1ccc(C)c(Cl)c1)CC2	4.8
C[C@H](CO)N1C[C@H](C)[C@@H](CN(C)CC2CC2)OCCCC[C@H](C)Oc2ccc(NC(=O)c3ccccc3)cc2C1=O	92.3
Fc1ccc(CN(Cc2ccncc2)Cc2cccc3c2OCO3)cc1	-82.1*
O=C(N(Cc1nc2ccccc2c(=O)[nH]1)Cc1cccs1)C12CC3CC(CC(C3)C1)C2	-40.6
COc1ccccc1-c1ccc2c(c1)[C@H]1[C@H](CCN1C(=O)C1CCC1)[C@@H](CO)N2	-76.3*
Cc1cc(C)c(CNCCS(=O)(=O)N2CCCC2)c(C)c1CO	-3.6
Cc1nocc1C(=O)N1CCC2(CC1)C(=O)N(c1ccoc1)c1ccccc12	4.4
CC(C)N(CCC#N)C(=O)Nc1ccc2c(c1)CCO2	-31.7

Screens: PubChem, Broad Institute
